Source: PubChem BioAssay
BoNT-F LC inh: blocks Botulinum neurotoxin F light chain protease. hit rate 0.22% among 360,000. Multiplex microsphere protease cleavage assay, flow cytometry. AID 588497. inhibition, % at 10 µM; in the data active means inhibition above about 35%, passing the limit was not always enough; inconclusive means no clear call, values can overlap the other calls
Anthrax LF inh2: blocks Bacillus anthracis lethal factor protease; P15917; multiplex microsphere protease cleavage assay, LF; inhibition, % at 10 µM; hit rate 0.12% among 360,000
Target sequence (P15917 whole entry, looked up): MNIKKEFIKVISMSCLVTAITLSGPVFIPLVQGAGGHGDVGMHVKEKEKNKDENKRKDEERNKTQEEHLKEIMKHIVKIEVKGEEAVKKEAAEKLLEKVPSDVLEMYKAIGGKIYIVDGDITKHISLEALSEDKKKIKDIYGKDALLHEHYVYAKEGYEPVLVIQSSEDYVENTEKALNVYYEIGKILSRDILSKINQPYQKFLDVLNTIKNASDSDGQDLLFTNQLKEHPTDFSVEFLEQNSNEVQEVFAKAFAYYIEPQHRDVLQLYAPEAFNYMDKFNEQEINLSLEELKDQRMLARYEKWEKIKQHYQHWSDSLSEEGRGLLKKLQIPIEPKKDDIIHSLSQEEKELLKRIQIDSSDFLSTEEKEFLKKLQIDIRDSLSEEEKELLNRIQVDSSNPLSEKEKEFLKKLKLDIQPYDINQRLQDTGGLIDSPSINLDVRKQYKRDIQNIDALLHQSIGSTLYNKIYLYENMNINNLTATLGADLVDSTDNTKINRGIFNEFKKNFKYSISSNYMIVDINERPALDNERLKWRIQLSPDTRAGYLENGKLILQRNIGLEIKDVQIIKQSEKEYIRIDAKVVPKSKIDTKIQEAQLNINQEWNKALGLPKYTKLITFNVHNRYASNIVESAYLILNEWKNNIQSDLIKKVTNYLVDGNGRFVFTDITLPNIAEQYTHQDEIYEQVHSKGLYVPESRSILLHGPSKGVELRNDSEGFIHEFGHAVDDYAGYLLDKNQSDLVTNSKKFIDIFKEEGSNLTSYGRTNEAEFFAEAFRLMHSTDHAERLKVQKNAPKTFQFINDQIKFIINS
BoNT-A LC inh2: inhibitors of Botulinum neurotoxin A light chain protease; inhibition, % at 10 µM; hit rate 0.17% among 360,000; multiplex microsphere protease substrate cleavage, flow cytometry
Autofluor counter: counter-screen for toxin protease inhibitors: compound fluorescence; hit rate 3.1% among 360,000; AID 624483; fluorescence intensity (no concentration beside the values); compound autofluorescence counterscreen, microsphere flow cytometry; stronger effect = higher value; in the data active means fluorescence intensity above about 16000; inconclusive means no clear call, values can overlap the other calls
BJeLR viability: BJeLR cell viability loss; hit rate 0.17% among 300,000; BJeLR (HRASV12) viability, CellTiter-Glo ATP luminescence, 48 h; AID 1554; inhibition, % (test concentration not listed); in the data active means inhibition above about 50%; inconclusive means no clear call, values can overlap the other calls
Hits are given with their value; 0 = inactive; ? = inconclusive; - = no result shown. Most compounds without a hit are left out; they make up all but 3.5% or so of the library. Unless noted, no stated cut-off is given here; in the data, active means inhibition above about 30%; inconclusive means no clear call, values can overlap the other calls; inactive means below that.

SMILES	BoNT-F LC inh	Anthrax LF inh2	BoNT-A LC inh2	Autofluor counter	BJeLR viability
CCCc1nc2ccc(C(=O)OC)cn2c1Cc1ccc(C)cc1	0	0	0	0	-
COc1ccc(C(=O)/C=C2\Sc3ccccc3N2C)cc1	0	0	0	0	0
COc1ccc(OC)c(NC(=O)C2(C)CCN2CCOc2ccccc2)c1 (configuration not stated)	0	0	0	0	-
Cc1ccc(SCc2[nH]nc3c2C(c2ccco2)C(C#N)=C(N)O3)cc1 (configuration not stated)	0	0	0	0	0
CCC1(C)Cc2c(sc3c2c(=O)n(C)c2nnc(SCC(=O)c4ccccc4)n32)CO1 (configuration not stated)	0	0	0	20408	0
CCCC(C)c1nnc(NC(=O)c2cc(C(=O)OC)cc([N+](=O)[O-])c2)s1 (configuration not stated)	0	0	?	16199	0
CCCc1nc2cc(C)c(Br)c(C)n2c1Cc1ccsc1	0	0	0	0	-
CC1(C)CC(=O)C(C=NCCCn2ccnc2)=C(O)C1	0	0	0	21981	0
COc1ccc(-c2ccc3c(c2)O[C@H](CN(C)C(=O)Nc2ccccc2F)[C@@H](C)CN([C@H](C)CO)S3(=O)=O)cc1	0	0	0	0	-
CC(OC(=O)CSc1ccc([N+](=O)[O-])cc1)C(=O)NC1CC1 (configuration not stated)	0	0	0	0	-
COc1cc(-c2nnc(COc3ccc4ccccc4c3)o2)cc(OC)c1OC	0	0	0	22472	0
Cn1ccc2c(N3CCCCCCC3)cc3c(c21)C1CCC3O1 (configuration not stated)	0	0	0	0	-
CCOC(=O)[C@]12CCC=C1N(CCC1=CCCCC1)C(=O)[C@H](CC(=O)NCCCCc1ccccc1)C2	0	0	0	0	-
CCCNC(=O)N[C@@H](Cc1ccccc1)C(=O)OC	0	0	?	22925	0
O=C(Nc1ccc(N2CCN(C(=O)c3ccccc3)CC2)c(Cl)c1)c1ccc(Br)o1	0	0	0	23206	0
CC(=NOC(=O)c1ccc(Cl)cc1)c1nccs1	0	0	0	0	-
CCOC(=O)N1CCN(c2cc3nccnc3cc2F)CC1	0	0	?	22764	0
CCCCn1c(NCc2cccs2)nc2ccccc21	0	0	0	0	0
O=C(CCn1nc(-c2ccc(Cl)cc2)c2ccccc2c1=O)Nc1cccnc1	0	0	0	0	0
CCn1nnc2cc(C(=O)Nc3cccc(S(=O)(=O)N(C)C)c3)ccc21	0	0	0	0	-
COc1ccc(-c2onc3ccc(C(=O)/C=C/N(C)C)cc23)cc1	44.9	0	0	0	0
CC(=O)NC(c1ccccc1)c1nc(-c2ccc(Cl)cc2)cs1 (configuration not stated)	0	0	0	0	-
Clc1ccccc1CSc1nnc(-c2ccncc2)o1	0	0	0	0	0
CCCOc1cccc(C(=O)N(Cc2ccc(OC)c(OC)c2)C2CCS(=O)(=O)C2)c1 (configuration not stated)	0	0	0	23243	0
COc1ccccc1C1=NOC(COc2ccc3c(C)cc(=O)oc3c2)C1 (configuration not stated)	44	?	0	0	0
SMILES	BoNT-F LC inh	Anthrax LF inh2	BoNT-A LC inh2	Autofluor counter	BJeLR viability
Cc1cc(C)c(NN=c2c(=O)c3ccccc3c2=O)c(C)c1	0	0	0	16485	0
CCc1cc(=O)oc2cc(OCC(=O)OC)c(Cl)cc12	0	0	?	22235	-
CC(C)N1CCC1(C)C(=O)Nc1nc2ccccc2[nH]1 (configuration not stated)	0	0	0	0	-
Cc1cccn2c(=O)c(C=Nc3ccccc3)c(NCCO)nc12	0	0	0	0	0
CCC(C)c1c(O)nc(SCC(=O)N2CCCCC2)[nH]c1=O (configuration not stated)	?	0	0	0	0
c1ccc(Cn2c(NCc3ccco3)nc3ccccc32)cc1	0	0	?	22272	0
COc1ccc(N2C(=O)CCC(C(=O)c3ccccc3)=C2C)cc1	0	0	?	19774	0
CCc1c(C)sc(NC(=O)Cn2nc(C(F)(F)F)c3c2CCCC3)c1C#N	0	0	0	22610	0
Cn1c(=O)c2c(nc(Br)n2CCSc2nnnn2-c2ccccc2)n(C)c1=O	0	0	0	20475	0
O=C(c1cc(-c2ccc(Cl)c(Cl)c2)on1)N1CCOCC1	0	0	0	0	0
CCOC(=O)CCCc1c[nH]c2ccccc12	0	0	0	21767	0
COc1ccc(C=C2C=C(C(C)(C)C)C(=O)C(C(C)(C)C)=C2)cc1OC	0	0	86	0	80
O=C(c1ccc(Cn2cc([N+](=O)[O-])cn2)o1)N1N=C(C(F)F)CC1(O)C(F)F (configuration not stated)	0	0	0	22404	0
CNc1nc2ccccc2n1/N=C/c1cccc(OC)c1OC	0	0	0	0	0
COC(=O)c1cccc(COC(=O)c2ccc(CS(=O)(=O)c3ccc(C)cc3)cc2)c1	0	0	0	0	0
COc1cccc(C=O)c1OCCN1C(=O)c2ccccc2C1=O	0	0	0	0	0
Cn1c(C=O)c(C#CC(C)(C)O)c2ccccc21	0	0	0	0	-
O=C(CSc1nccc(=O)[nH]1)Nc1ccccc1Sc1ccccc1	0	0	0	0	0
COc1ccc(C(=O)COc2ccc(NC(C)=O)cc2)cc1	0	0	0	0	0
N#CC1=C(N)N(c2ccccc2)C2=C(C(=O)CCC2)C1c1ccsc1 (configuration not stated)	0	0	0	16252	0
CC(=O)c1cccc(NC(=O)/C=C/c2ccc([N+](=O)[O-])s2)c1	0	0	0	0	63
Cn1c(SCc2cc([N+](=O)[O-])cc3c2OCOC3)nnc1-c1ccccn1	0	0	0	0	0
CCCS(=O)(=O)NC(=O)C1(C)CCN(C(=O)c2nc(C)oc2C)C1 (configuration not stated)	0	0	0	0	-
COc1cccc(C2NC(=O)c3ccccc3O2)c1OC (configuration not stated)	0	0	?	18893	0
CC1(C(=O)NC2CCN(Cc3ccccc3)CC2)CCN1Cc1cc2ccccc2o1 (configuration not stated)	0	0	0	0	-
SMILES	BoNT-F LC inh	Anthrax LF inh2	BoNT-A LC inh2	Autofluor counter	BJeLR viability
CC(C)N1C(=O)CCC1C(=O)NCCc1ccccc1 (configuration not stated)	0	0	0	23958	0
C=CCN(CC=C)c1cnn(-c2nc3ccccc3[nH]2)c(=O)c1Cl	0	0	0	21324	0
CC(=O)c1ccc(NC(=O)COC(=O)C2CC3C=CC2C3)cc1 (configuration not stated)	0	0	0	0	-
Cc1c(C(=O)Nc2ccc(S(=O)(=O)Nc3ncccn3)cc2)oc2ccccc12	0	0	0	0	-
N#Cc1c(N2CCCCC2)nc(N2CCCCC2)c2c1CCN(Cc1ccccc1)C2	0	0	?	18858	0
Cc1ccc(SCc2[nH]nc3c2C(c2ccc(C)o2)C(C#N)=C(N)O3)cc1 (configuration not stated)	0	0	0	19530	-
